The text below walks through data of PubChem BioAssay.

In test [1] the test system is PRMT1 (protein arginine N-methyltransferase 1). The test is described as follows: small molecules binding arginine methyltransferase PRMT1 – biochemical, small-molecule microarray, 635 nm fluorescence, primary screen (AID 1088).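 Further: binding of Prmt1 protein to compounds spotted on small-molecule microarray slides.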 The note with it: higher = more signal.
Test [2] can be described thus: growth effects on S. cerevisiae YJM789 – YJM789 clinical isolate, OD600, 24 h, basal, primary screen (AID 1089).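 Further: growth of clinical yeast isolate S. cerevisiae YJM 789 seeded 1000 cells per well; test concentration not given here.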 The note with it: higher = more signal, called active from +8 up or from −8 down.
Test [3] can be described thus: S. pombe growth modifiers, basal conditions – strain 972, OD600, 24 h, no modulator, primary screen (AID 1090).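 Further: basal condition with compound alone and no growth modifier present; test concentration not given here.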 Particulars: S. pombe 972 growth, higher = more signal, called active from +8 up or from −8 down.
Test [4] is described as follows: budding yeast growth modifiers under rapamycin – strain BY4716, OD600, 96 h, primary screen (AID 1091). Further: test concentration not given here. The note with it: S. cerevisiae BY4716 + rapamycin, higher = more signal, called active from +8 up or from −8 down.
In test [5] the target is Torsin-1A-interacting protein 2 (Homo sapiens) (UniProt Q8NFQ8). Kind of test: small molecules binding lysate-expressed LULL1 – cell lysate, human LULL1 lysate, 635/667 nm fluorescence, primary screen (AID 1092).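 Further: probe is lysate of COS7 cells overexpressing human LULL1; score merges per-feature 667 nm fluorescence with signal-to-noise.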 Particulars: small-molecule microarray, hLULL1 lysate binding, 635 nm fluorescence; higher = more signal.
Test [6] in a line: optical density change of DRC41 E. coli – strain DRC41, OD650, 24 h, E. coli filamentation project, primary screen (AID 1093).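 Further: MC1000 strain lacking acrAB efflux and sulA so SOS filamentation is blocked; test concentration not given here.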 The note with it: E. coli DRC41 growth, higher = more signal, called active from +8 up or from −8 down.
Test [7] is described as follows: probe aLefty2 binding to arrayed compounds – biochemical, biotinylated probe, 635/667 nm fluorescence, primary screen (AID 1094).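 Further: score merges spot fluorescence near 667 nm with spot signal-to-noise ratio.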 Particulars: small-molecule microarray, higher = more signal.
Test [8] has as its system Noggin (protein binding on small-molecule microarray). Kind of test: small molecules binding Noggin protein – biochemical, 635/667 nm fluorescence, primary screen (AID 1095).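 Further: score merges 667 nm feature fluorescence with signal to noise over triplicate slides.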 The note with it: 635 nm fluorescence, higher = more signal.
Test [9] concerns the target Neurogenic locus notch homolog protein 3 (Homo sapiens) (UniProt Q9UM47). Kind of test: small molecules binding NOTCH3 protein – biochemical, 635/667 nm fluorescence, primary screen (AID 1096). Particulars: small-molecule microarray, 635 nm fluorescence, higher = more signal.
Test [10] is described as follows: probe aEGFR binding to arrayed compounds – biochemical, biotinylated probe, 635/667 nm fluorescence, primary screen (AID 1097).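 Further: probe is a biotinylated anti-EGFR antibody binding compounds printed on slides; score combines fluorescence near 667 nm and signal to noise of each spot.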 The note with it: small-molecule microarray, higher = more signal.

The structures appear in SMILES notation. Activity calls are given as the source filed them.

Sequence of Neurogenic locus notch homolog protein 3 (Homo sapiens) (Q9UM47 whole entry, looked up): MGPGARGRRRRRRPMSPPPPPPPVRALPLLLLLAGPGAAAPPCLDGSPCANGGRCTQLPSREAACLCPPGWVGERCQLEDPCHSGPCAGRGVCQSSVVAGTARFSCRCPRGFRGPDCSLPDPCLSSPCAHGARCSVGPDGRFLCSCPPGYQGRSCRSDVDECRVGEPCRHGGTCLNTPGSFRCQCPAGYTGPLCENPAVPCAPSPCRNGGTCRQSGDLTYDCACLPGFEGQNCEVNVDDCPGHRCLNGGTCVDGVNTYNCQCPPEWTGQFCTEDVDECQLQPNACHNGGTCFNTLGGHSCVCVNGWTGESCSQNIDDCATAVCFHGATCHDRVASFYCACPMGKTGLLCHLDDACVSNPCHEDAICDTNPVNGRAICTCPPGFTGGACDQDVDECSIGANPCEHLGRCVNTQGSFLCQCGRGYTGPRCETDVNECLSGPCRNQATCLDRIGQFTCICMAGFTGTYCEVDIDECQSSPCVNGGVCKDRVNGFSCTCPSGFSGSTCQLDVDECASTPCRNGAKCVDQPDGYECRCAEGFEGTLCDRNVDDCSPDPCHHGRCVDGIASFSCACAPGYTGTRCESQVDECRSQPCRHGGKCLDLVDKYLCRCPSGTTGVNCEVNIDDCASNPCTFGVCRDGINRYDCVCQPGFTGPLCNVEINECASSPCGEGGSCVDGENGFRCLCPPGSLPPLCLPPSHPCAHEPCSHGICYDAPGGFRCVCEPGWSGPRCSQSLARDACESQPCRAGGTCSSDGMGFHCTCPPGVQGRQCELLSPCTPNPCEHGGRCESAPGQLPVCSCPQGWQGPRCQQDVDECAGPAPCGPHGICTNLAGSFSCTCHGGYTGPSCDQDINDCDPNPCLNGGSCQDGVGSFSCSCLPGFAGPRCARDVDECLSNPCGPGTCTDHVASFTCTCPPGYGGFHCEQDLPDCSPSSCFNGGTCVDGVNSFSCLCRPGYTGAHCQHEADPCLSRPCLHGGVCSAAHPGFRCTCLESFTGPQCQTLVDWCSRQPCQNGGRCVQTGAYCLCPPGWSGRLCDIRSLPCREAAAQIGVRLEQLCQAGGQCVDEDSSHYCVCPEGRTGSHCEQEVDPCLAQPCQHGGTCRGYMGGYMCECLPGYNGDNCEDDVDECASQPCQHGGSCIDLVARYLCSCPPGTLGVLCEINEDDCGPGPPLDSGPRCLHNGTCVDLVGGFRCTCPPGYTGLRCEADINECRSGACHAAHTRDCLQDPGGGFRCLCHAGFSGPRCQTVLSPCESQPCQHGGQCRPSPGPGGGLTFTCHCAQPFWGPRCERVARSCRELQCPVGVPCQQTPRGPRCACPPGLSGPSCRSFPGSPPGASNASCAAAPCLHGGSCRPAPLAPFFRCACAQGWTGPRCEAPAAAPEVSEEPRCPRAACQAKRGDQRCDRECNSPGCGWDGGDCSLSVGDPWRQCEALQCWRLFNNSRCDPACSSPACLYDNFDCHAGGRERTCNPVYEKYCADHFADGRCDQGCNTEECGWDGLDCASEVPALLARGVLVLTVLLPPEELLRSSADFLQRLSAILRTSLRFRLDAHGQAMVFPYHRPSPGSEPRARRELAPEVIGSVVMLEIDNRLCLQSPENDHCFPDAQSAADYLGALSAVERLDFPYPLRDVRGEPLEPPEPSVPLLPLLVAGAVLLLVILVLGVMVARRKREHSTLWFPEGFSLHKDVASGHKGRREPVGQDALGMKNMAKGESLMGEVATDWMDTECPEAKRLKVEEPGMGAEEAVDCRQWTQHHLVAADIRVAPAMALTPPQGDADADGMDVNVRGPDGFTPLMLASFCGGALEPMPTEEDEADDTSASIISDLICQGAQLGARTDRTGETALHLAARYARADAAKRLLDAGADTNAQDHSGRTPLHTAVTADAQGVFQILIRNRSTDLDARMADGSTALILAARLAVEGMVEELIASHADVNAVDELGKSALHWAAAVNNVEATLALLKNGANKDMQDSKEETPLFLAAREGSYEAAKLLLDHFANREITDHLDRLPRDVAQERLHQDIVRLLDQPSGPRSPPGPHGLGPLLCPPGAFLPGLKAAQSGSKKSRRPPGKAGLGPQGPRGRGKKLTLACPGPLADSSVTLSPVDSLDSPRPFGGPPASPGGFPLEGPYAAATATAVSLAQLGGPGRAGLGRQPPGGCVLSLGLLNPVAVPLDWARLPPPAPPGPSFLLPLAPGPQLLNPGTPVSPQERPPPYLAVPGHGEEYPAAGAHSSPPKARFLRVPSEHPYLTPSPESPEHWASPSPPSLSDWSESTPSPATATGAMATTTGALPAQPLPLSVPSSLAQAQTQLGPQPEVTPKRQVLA
Sequence of Torsin-1A-interacting protein 2 (Homo sapiens) (Q8NFQ8 whole entry, looked up): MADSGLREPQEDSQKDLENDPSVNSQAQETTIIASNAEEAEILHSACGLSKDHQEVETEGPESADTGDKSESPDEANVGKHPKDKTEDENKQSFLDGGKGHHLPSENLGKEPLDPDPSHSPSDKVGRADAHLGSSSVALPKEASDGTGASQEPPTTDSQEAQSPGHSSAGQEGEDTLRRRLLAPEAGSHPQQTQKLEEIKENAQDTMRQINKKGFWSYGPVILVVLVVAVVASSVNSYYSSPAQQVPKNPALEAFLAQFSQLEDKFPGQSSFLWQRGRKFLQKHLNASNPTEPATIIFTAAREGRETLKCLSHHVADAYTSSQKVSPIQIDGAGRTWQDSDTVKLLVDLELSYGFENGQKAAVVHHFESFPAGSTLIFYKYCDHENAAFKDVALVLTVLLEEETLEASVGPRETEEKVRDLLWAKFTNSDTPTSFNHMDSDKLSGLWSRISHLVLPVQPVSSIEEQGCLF

Regarding `[N-]=[N+]=NCc1ccccc1C[C@]1(C(=O)N2CCCCC2)COC(c2ccc(OCCCO)cc2)=N1`, the composite z-score in test [1] was 1.57; in test [5] it was 1.55; in test [7], 0.346; in test [8], 0.683; in test [9], 0.202; in [10] it was 0.306. Besides, the z-score was 0.504 (inactive) in test [2], -1.92 (inactive) in test [3], 34.8 (active) in test [4] and 3.43 (inactive) in [6].

With `O=C1O[C@H](c2ccccc2)[C@H](c2ccccc2)N2[C@H]1[C@@H](C(=O)O)[C@]1(C(=O)Nc3ccc(C#CC4(O)CCCCCC4)cc31)[C@H]2c1ccccc1OCCO`, the composite z-score turned out to be 1.56 in test [1]; 2.27 in [5]; 0.366 in test [7]; 0.621 in test [8]; 1.11 in [9]; 0.494 in test [10]. Besides, the z-score in [2] is 2.68 (inactive); in [3], -0.155 (inactive); in test [4] it was 0.247 (inactive); in [6], 1.47 (inactive).

Turning to `O=C1c2ccccc2[C@](Cc2ccccc2I)(C(=O)NCCN2CCOCC2)[C@H](c2ccc(CO)cc2)N1Cc1ccccc1C(F)(F)F`, the composite z-score in test [1] was 1.56; in test [5], 2.95; in test [7], -0.0376; in test [8], 0.307; in test [9] it was 1.01; in test [10], -0.109. In addition, the z-score is -1.06 (inactive) in test [2], -1.06 (inactive) in [3], -0.132 (inactive) in [4] and -1.82 (inactive) in test [6].

As to `C=CCNC(=O)[C@H]1[C@@H]2C(=O)O[C@@H](c3ccccc3)[C@@H](c3ccccc3)N2[C@@H](c2ccc(O)cc2)[C@]12C(=O)Nc1ccccc12`, the composite z-score in test [1] was 1.05; in [5], 2.75; in test [7], -0.193; in test [8], -0.0122; in test [9] it was -0.537; in test [10], -0.177. In addition, the z-score in test [2] was 1.14 (inactive); in [3], 0.118 (inactive); in [4], 1.37 (inactive); in test [6] it was 1.68 (inactive).

Take `COC(=O)[C@@]1(Cc2ccccc2)[C@H]2c3cc(C(=O)N(C)C)n(Cc4ccc(Cl)c(C(F)(F)F)c4)c3C[C@H]2CN1C(=O)c1ccccc1`: the composite z-score in [1] amounted to 0.813; in [5], 2.74; in test [7] it was 0.146; in [8], 1.59; in test [9], 1.01; in [10], 0.0926. Further, the z-score is 1.01 (inactive) in test [2], 1.45 (inactive) in test [3], 3.56 (inactive) in test [4] and -1.12 (inactive) in test [6].

`COc1ccc(C(=O)Nc2cccc(CN3C(=O)[C@]4(O[C@H](CC(=O)N(CCO)Cc5ccccc5)[C@@H]([Si](C)(C)c5ccc(OC)cc5)[C@@H]4C)c4ccccc43)c2)cc1`: the composite z-score is 1.05 in test [1]; 1.69 in [5]; 0.0553 in test [7]; 0.701 in [8]; 0.255 in test [9]; -0.0251 in [10]. Moreover, the z-score in test [2] is 1.22 (inactive); in test [3] it was 0.706 (inactive); in [4], 3.65 (inactive); in test [6], 0.854 (inactive).

`COC(=O)c1c2oc(c1C(=O)OC)C(=O)N[C@H](Cc1ccccc1)Cn1cc(nn1)C1(CCCCC1)NC(=O)N[C@H](CO)CC2`: the composite z-score in test [1] was 0.286; in test [5], 1.46; in [7], -0.124; in test [8] it was 0.292; in [9], -0.147; in test [10], -0.158. For the same compound, the z-score in [2] is 1.92 (inactive); in test [3] it was -0.261 (inactive); in test [4], -0.691 (inactive); in [6], 2.01 (inactive).

As for `COC(=O)[C@H]1N=C(c2ccc(OCCCO)cc2)O[C@H]1c1ccccc1N=[N+]=[N-]`, the composite z-score is 1.08 in [1]; 2.73 in test [5]; 0.588 in test [7]; 0.0025 in test [8]; -0.0392 in [9]; 0.131 in test [10]. Further, the z-score in test [2] is -0.651 (inactive); in test [3], -4.13 (inactive); in [4], -1.09 (inactive); in test [6] it was 0.112 (inactive).

In the case of `CCOC(=O)C=C1C[C@@H](c2cccc([N+](=O)[O-])c2)O[C@@H](c2cccc([N+](=O)[O-])c2)O1`, the composite z-score is 1.5 in test [1]; 2.29 in [5]; 0.91 in [7]; 0.327 in [8]; 1.12 in [9]; 0.246 in test [10]. Also, the z-score in test [2] is 1.07 (inactive); in test [3], 1.8 (inactive); in test [4], 1.79 (inactive); in test [6], -0.239 (inactive).

Turning to `Cc1ccc(S(=O)(=O)N2[C@@H](c3ccccc3)C(C(=O)O)=CC[C@H]2c2ccc(F)cc2)cc1`, the composite z-score was 1.26 in [1]; 4.08 in [5]; -0.0803 in [7]; -0.0184 in [8]; 0.76 in [9]; -0.241 in test [10]. Further, the z-score is -0.485 (inactive) in test [2], 0.364 (inactive) in test [3], 0.311 (inactive) in test [4] and -0.0865 (inactive) in test [6].

For the compound `COCCOC(=O)N1C(=O)[C@@]2(c3cc(C#CCC(C(=O)OC)C(=O)OC)ccc31)[C@H](c1ccc(O)cc1)N1[C@H](c3ccccc3)[C@H](c3ccccc3)OC(=O)[C@H]1[C@@H]2C(=O)N1CCc2cc(OC)c(OC)cc2C1`, the composite z-score in test [1] was 1.54; in test [5], 2.56; in test [7], -0.103; in test [8], 1.12; in test [9], 0.8; in [10], 0.0353. The z-score in test [2] was 0.344 (inactive); in test [3], -1.01 (inactive); in test [4] it was 0.157 (inactive); in test [6], 0.794 (inactive).

`CCCC[C@@H](O)C1=C(C)Cn2c(=O)n(-c3ccccc3)c(=O)n2[C@H]1CO`: the composite z-score was -0.23 in test [1]; -0.249 in test [5]; -0.218 in test [7]; -0.0422 in test [8]; -0.839 in test [9]; -0.0517 in [10]. Further, the z-score in [2] is -1.43 (inactive); in test [3], -1.39 (inactive); in [4], -0.846 (inactive); in [6], 2.53 (inactive).

Turning to `CCCCC=C[C@@H](NC(=O)C(C)(C)C)c1ccccc1`, the composite z-score is 0.956 in test [1]; 1.08 in test [5]; 0.0769 in test [7]; -0.0096 in [8]; 1.11 in test [9]; 0.313 in [10]. In addition, the z-score in [2] is 0.924 (inactive); in [3] it was 1.84 (inactive); in test [4], 4.33 (inactive); in [6], -1.46 (inactive).

Consider `Cc1ccc(S[C@]2(C(=O)NC3CC3)CC(=O)N(C3Cc4ccccc4C3)[C@@H]2c2ccc(CO)cc2I)cc1`, for which the composite z-score was 0.198 in test [1]; 1.67 in test [5]; -0.0771 in test [7]; -0.992 in test [8]; -0.847 in test [9]; -0.269 in test [10]. In addition, the z-score in [2] is -0.192 (inactive); in [3] it was -2.85 (inactive); in test [4] it was 3.27 (inactive); in test [6], 0.844 (inactive).

On to `COCCOC(=O)N1C(=O)[C@@]2(c3cc(C#CC4=CCCCC4)ccc31)[C@H](C(=O)N1CCCCCCC1)[C@H]1C(=O)O[C@H](c3ccccc3)[C@H](c3ccccc3)N1[C@@H]2c1ccccc1OCCO`, for which the composite z-score is 1.55 in test [1]; 3.02 in test [5]; 1.15 in test [7]; 1.5 in test [8]; 1.06 in test [9]; 0.417 in test [10]. The z-score in test [2] is 1.01 (inactive); in test [3], -1.22 (inactive); in test [4], 1.98 (inactive); in test [6] it was 0.87 (inactive).
